{
  "source": "PubChem BioAssay (EPA / NIEHS)",
  "note": "Calls of active or inactive are those of the source. Rule for the calls: active = hit-call score of the fitted dose curve at least 0.9, where 1 is the maximum; inactive = score below 0.9.",
  "data": [
    {"read-out": "Monokine induced gamma interferon (MIG), CXCL9 (gene 4283)", "assay": "BSK_hDFCGF_MIG: BioMAP Diversity Plus: hDFCGF Assay for Monokine induced gamma interferon (MIG) Biomarker Activity (AID 2283063)", "conditions": "primary human foreskin fibroblasts; actives raise or lower the signal", "protocol": "BSK_hDFCGF is a cell-based, multiplexed-readout assay that uses foreskin fibroblast, a human skin primary cell, with measurements taken at 24 hours after chemical dosing in a 96-well plate.BSK_hDFCGF_MIG is an assay component measured in the BSK_hDFCGF assay. It measures MIG antibody related to regulation of gene expression using ELISA technology.Data from the assay component BSK_hDFCGF_MIG was analyzed into 1 assay endpoint. This assay endpoint, BSK_hDFCGF_MIG, was analyzed with bidirectional fitting relative to DMSO as the negative control and baseline of activity. Using a type of binding reporter, gain or loss-of-signal activity can be used to understand changes in the signaling as they relate to the gene CXCL9. Furthermore, this assay endpoint can be referred to as a primary readout, because this assay has produced multiple assay endpoints where this one serves a signaling function. To generalize the intended target to other relatable targets, this assay endpoint is annotated to the cytokine intended target family, where the subfamily is chemotactic factor.\nThe levels of cell surface (or secreted, indicated by the prefix \"s\") biomarker endpoints were measured by ELISA. Overt cytotoxicity to cells in confluent adherent cultures (all systems other than the BT system) was assessed by measuring total protein levels using sulforhodamine B (SRB) staining in parallel cultures at the time of biomarker measurements, indicated as SRB endpoints. For proliferation assays for adherent cell types, individual cell types are cultured at sub-confluence and relative cell numbers quantified by SRB staining at time points optimized for each system (48 h: 3C and CASM3C systems; 72 h: BT and HDF3CGF systems; 96 h: SAg system). SRB was performed by staining cells with 0.1% SRB after fixation with 10% TCA and reading wells at 560 nm.Viability and proliferation of PBMC (T cells) was quantified by Alamar Blue reduction for the SAg and BT systems. For PBMC viability (referred to as PBMC Cytotoxicity within the assay endpoint names), cells were plated (75,000/well in a 96-well plate) and then chemical samples added for 1 h before addition of activators, SEB and TSST-1 (20 ng/mL final concentration each). Cells were incubated for 90 h. Then, Alamar Blue (20 uL/well) (Invitrogen, Cat DAL1100) was added for 6 h, and the plates were read with a fluorescence microplate reader at 546/580 nm (excitation/emission). For PBMC proliferation, cells were plated and activated as above but incubated for only 16 h prior to addition of Alamar Blue. Plates were read after 6 h.", "values": [
      {"compound": "CC(C)=CCC/C(C)=C\\CO", "outcome": "inactive"},
      {"compound": "COC(=O)c1ccccc1O", "outcome": "inactive"},
      {"compound": "Fc1ccccc1[C@@H](F)COC1CCC(Nc2ncnc3[nH]ncc23)CC1", "note": "(stereo not given in full)", "outcome": "inactive"},
      {"compound": "C[C@](N)(Cc1ccc(O)c(O)c1)C(=O)O", "AC50": "20 µM (active)"},
      {"compound": "COc1ccc(-n2nc(C(F)F)cc2-c2ccc(S(C)=O)cc2)cc1", "note": "(stereo not given)", "outcome": "inactive"},
      {"compound": "CNS(=O)(=O)c1cc(C(=O)N2CCC(CCN3C4CCC3CC(n3c(C)nc5ccccc53)C4)(c3cccc(F)c3)CC2)c(Cl)cc1F", "note": "(stereo not given)", "outcome": "inactive"},
      {"compound": "Cc1ccc(N)cc1O", "outcome": "inactive"},
      {"compound": "CCNc1ccccc1", "outcome": "inactive"},
      {"compound": "CCCCC(CC)COC(=O)c1ccc(C(=O)OCC(CC)CCCC)cc1", "note": "(stereo not given)", "outcome": "inactive"},
      {"compound": "CN(C)c1ccc(N=NS(=O)(=O)O)cc1", "outcome": "inactive"},
      {"compound": "COc1cccc(-c2ccc(/C=C\\CN3CCCCCC3)cc2Cl)c1", "AC50": "34.5 µM (active)"},
      {"compound": "Nc1cccc(N)c1", "outcome": "inactive"},
      {"compound": "CN(C)c1ccc(Cc2ccc(N(C)C)cc2)cc1", "outcome": "inactive"},
      {"compound": "Clc1nc(Cl)c(Cl)c(Cl)c1Cl", "outcome": "inactive"},
      {"compound": "O=C(O)c1cccc(Oc2ccccc2)c1", "outcome": "inactive"},
      {"compound": "COc1ccc(/C=C/S(=O)(=O)NC(=O)c2ccc(C)cc2Cl)cc1", "outcome": "inactive"},
      {"compound": "CCOC(=O)COc1ccc2c(c1)CC(NCC(O)c1cccc(Cl)c1)CC2", "note": "(stereo not given)", "AC50": "26.8 µM (active)"},
      {"compound": "CC/C(=C\\C(=N/O)C(N)=O)C(C)[N+](=O)[O-]", "note": "(stereo not given)", "outcome": "inactive"},
      {"compound": "CCCCC(CC)COC(=O)CCCCCCCCC(=O)OCC(CC)CCCC", "note": "(stereo not given)", "outcome": "inactive"},
      {"compound": "CCOc1cccc(-n2cc(C(=O)N3CCN(c4cc(C(=O)O)c5ccccc5c4)CC3)nc2-c2ccc(C)cc2)c1", "AC50": "26.3 µM (active)"},
      {"compound": "CCCC(=O)OCC", "outcome": "inactive"},
      {"compound": "CCCCCCCCCCCCCCCO", "outcome": "inactive"},
      {"compound": "CC(C)CCCCCCCOC(=O)CCCCC(=O)OCCCCCCCC(C)C", "outcome": "inactive"},
      {"compound": "CC(C)=CCCC(C)CCO", "note": "(stereo not given)", "outcome": "inactive"},
      {"compound": "CNCc1ccc(NC(=O)c2c[nH]c3c2C(=O)CCC3)cc1", "outcome": "inactive"},
      {"compound": "C1=CCCC=CCCC=CCC1", "outcome": "inactive"},
      {"compound": "Cn1c(=O)cc(Oc2ccc(F)cc2F)c2cnc(NCC(C)(C)O)nc21", "outcome": "inactive"},
      {"compound": "O=C1OC(=O)C2C3C=CC(C3)C12", "note": "(stereo not given)", "outcome": "inactive"},
      {"compound": "Nc1nc2ncc(CNc3ccc(C(=O)N[C@@H](CCC(=O)O)C(=O)O)cc3)nc2c(=O)[nH]1", "outcome": "inactive"},
      {"compound": "CC(C)=CCC/C(C)=C/CO", "outcome": "inactive"},
      {"compound": "CC1=CC(=O)CC(C)(C)C1", "outcome": "inactive"},
      {"compound": "CC(C)=CCCC(C)=CC=O", "outcome": "inactive"},
      {"compound": "C=CC(=C)CCC=C(C)C", "outcome": "inactive"},
      {"compound": "Cc1ccc(S(=O)(=O)O)cc1C", "outcome": "inactive"},
      {"compound": "On1ccccc1=S", "AC50": "0.204 µM (active)"},
      {"compound": "CC(=O)c1ccc2c(c1)[C@H](NC(=O)c1ccc(F)cc1)[C@@H](O)C(C)(C)O2", "outcome": "inactive"},
      {"compound": "CCn1nc(Cc2ccccc2)cc1C1CCN(C[C@H]2C[C@H](N(C)[C@@H](C(=O)O)C(C)C)C[C@@H]2c2cccc(F)c2)CC1", "outcome": "inactive"},
      {"compound": "O=C1CCC(N2C(=O)c3ccccc3C2=O)C(=O)N1", "note": "(stereo not given)", "outcome": "inactive"},
      {"compound": "O=C(CCCCCCCCc1cccnc1)N1CCC(C=C(c2ccccc2)c2ccccc2)CC1", "AC50": "11.5 µM (active)"},
      {"compound": "CC(C)CCCCCCOC(=O)c1ccc(C(=O)OCCCCCCC(C)C)c(C(=O)OCCCCCCC(C)C)c1", "outcome": "inactive"}
    ]}
  ]
}
